# Source: the supplement of paper PMC3334620
# In all, about 33,000 sequences were measured (“E-score (-0.5 to 0.5)”: median about -8e-05, highest 2% from about 0.23 on). The entries come from a sample that favours the highest values as a whole.
# Target: T1, Nrg2 (UniProt P38082)
# T1 sequence: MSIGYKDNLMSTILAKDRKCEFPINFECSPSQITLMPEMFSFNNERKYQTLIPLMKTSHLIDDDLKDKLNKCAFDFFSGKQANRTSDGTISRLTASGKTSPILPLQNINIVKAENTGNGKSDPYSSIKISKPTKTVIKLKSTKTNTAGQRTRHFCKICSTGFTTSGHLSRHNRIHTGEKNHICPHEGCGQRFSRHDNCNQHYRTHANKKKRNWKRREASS
# Test: PBM E-score (8-mer binding enrichment) (E-score (-0.5 to 0.5)); higher = stronger / more preferred TF binding
# Settings: protein concentration: 100 nM; construct: GST-full length
# Procedure: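 Universal 'all 10-mer' protein binding microarrays (Agilent AMADID 015681) probed with GST-tagged S. cerevisiae TFs (full-length or DBD) made by in vitro transcription/translation (PURExpress), about 100-200 nM. Bound TF was detected with fluorescent anti-GST. Each ungapped 8-mer (which stands for itself and its reverse complement) is scored by the PBM enrichment score (E-score), a modified Wilcoxon-Mann-Whitney statistic from -0.5 to +0.5, computed with the Universal PBM Analysis Suite. Scale: above 0.35 generally sequence-specific binding.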
row,Sequence,PBM E-score
1,CAGGCGCG,0.231
2,ACTTTCGC,-0.0735
3,ATGAATGG,0.339
4,AACCTGTG,0.0227
5,AACTGTCC,-0.0683
6,CGCGCGTA,0.133
7,ATCGAAGA,0.193
8,CACCCGGG,-0.0923
9,AGCCAGGA,-0.0522
10,CTCGTTGC,0.212
11,TCATATCA,0.0508
12,CCCGAAAA,0.129
13,ATCTCAAG,0.238
14,TGAGTTAA,0.0318
15,AATTGGGG,-0.0654
16,CAAAGCGG,-0.0751
17,AGTTAAGA,0.0745
18,ACACCGAC,-0.151
19,CATCTCAC,-0.0644
20,CGCGCGCG,0.302
21,GCAAGTGA,-0.0727
22,ACTTCCTG,0.0859
23,GCTGTGTA,-0.051
24,ACTATTCG,0.193
25,CTTGAAGC,-0.0505

row,Sequence,PBM E-score
1,CTGTAGGA,0.0349
2,ACAGAGGA,0.00257
3,AGATACTG,0.242
4,AGTGAGGC,-0.0681
5,CTATTCAA,0.0974
6,TGGCATAA,0.144
7,ATTAATTC,0.229
8,AAACCCTA,0.184
9,AGGGACAT,0.301
10,AACAAAGT,0.26
11,GCTGAAAA,0.114
12,TAAGGACA,-0.0222
13,TCCGGCCA,0.00685
14,GCGCGGGA,0.0263
15,CACAGCCA,-0.0609
16,CGTCGGTC,0.00408
17,AGAGCTAC,0.00658
18,CAGTAATA,0.161
19,ATTGGCCA,0.171
20,ATCATTTC,0.242
21,ATTATCGA,-0.00721
22,ATCTGCGC,0.0656
23,CAGCACGA,0.0405
24,AATGGCCA,-0.0344
25,GAGCTACA,-0.114

row,Sequence,PBM E-score
1,TACCCTAA,0.107
2,CGAGGGCC,-0.0174
3,TTATTCAA,0.029
4,CGCATGCG,0.0387
5,AGCCTGTA,-0.126
6,AATCGCAC,-0.165
7,ACCGCGCG,0.301
8,AATCGAAC,0.169
9,CAGTTTTC,0.17
10,GTATGGTA,0.158
11,AGGGGTCC,0.316
12,GCCCCCTA,-0.212
13,CAGCAGCC,0.0863
14,TCGAAACA,0.232
15,AGCATATC,0.0744
16,ATAGTAGG,0.0354
17,GCCGGATA,0.0712
18,ATACAACG,0.0553
19,ATCCAGGA,-0.0938
20,ATAAATAC,0.283
21,AATCTTAA,0.0405
22,GAACAAAA,0.195
23,TAACTAGA,0.256
24,CCGGCGAA,0.0927
25,AAATCCAC,0.082

row,Sequence,PBM E-score
1,ATAGTAAC,0.074
2,ATGAGGTC,-0.142
3,CATCTAAC,-0.152
4,ATATGGAG,0.147
5,ATAATCAA,0.0599
6,TCGGTCAA,0.0158
7,AAGAGGTA,0.0504
8,CCACGGGC,-0.139
9,GTCAAAAC,0.0485
10,TCCAGACA,-0.0642
11,AACTACTG,0.0512
12,CGCCCTGA,0.167
13,AACTCAAG,-0.0395
14,CTCGCGAA,-0.00662
15,CAACAAAC,0.0713
16,CGCGAAGA,0.12
17,GCAATAGC,0.133
18,ACTCGGAC,0.0898
19,ACCCACCC,0.243
20,AATTTATC,0.312
21,CACCTCCC,-0.294
22,GGAAGCAA,-0.0162
23,ACCTACAT,0.00858
24,AAATCGAG,0.0129
25,GTAGGCGA,0.0848

row,Sequence,PBM E-score
1,TCCACCGA,-0.0753
2,TACAAACA,0.243
3,AGTCTCGG,-0.0965
4,ATGTGCAC,0.0387
5,CCTGTATC,0.233
6,CATTAAAC,0.0682
7,CATTAAAG,0.119
8,AAGTAAGG,0.159
9,CTCTGCTC,-0.0804
10,ATTCAGGA,0.117
11,CATGCAAA,0.246
12,AGATACTC,0.1
13,CAGTGAAC,0.248
14,GACTAGGA,-0.0424
15,CTTTTAAA,-0.168
16,ATTTTCCG,0.249
17,CGAGCGAG,0.249
18,CTGCACGA,0.0401
19,AGCCTACG,0.0365
20,ATCTCCAC,-0.0729
21,AAAAATTG,-0.095
22,AGCAAACA,0.0834
23,CCCCTGTA,0.144
24,ATTTAGTC,0.0158
25,GGAAATCA,-0.049

row,Sequence,PBM E-score
1,ATCCAACG,-0.165
2,AATTATAC,0.122
3,ACAGGCTC,-0.159
4,ACCGCCAC,-0.117
5,AATGGGGA,0.0109
6,ATATCCGG,0.0451
7,AATGGCAT,0.26
8,AATTGCTA,0.0948
9,CCGCCCGG,-0.003
10,GTCTCTCA,-0.0103
11,ATATTCAA,0.244
12,CCCCCCGC,-0.359
13,CGAGCTAC,0.124
14,ATATCGCC,0.0573
15,AATTCAGA,0.0972
16,ATTCGAAC,0.155
17,ATTAGTAA,0.245
18,AGTGCAAT,0.0654
19,CAAACAGC,0.00877
20,ATTGTCGG,0.247
21,CAGGGTTA,0.0393
22,CGAGATTC,0.143
23,CGACAGCC,0.026
24,ACAGGGAA,0.0579
25,CAGGGGCG,0.252

row,Sequence,PBM E-score
1,AGAACCTC,-0.232
2,CGGGGGTC,-0.342
3,ACCCTGTA,0.347
4,ACAATACG,0.0515
5,CCGCGCGG,0.368
6,AAACCCTG,0.318
7,AATAAATT,0.215
8,GATGCGGC,-0.094
9,CCGGGCAC,-0.16
10,AGTGATCA,0.063
11,CGACACCA,-0.124
12,CCTAACGA,-0.038
13,CGGAACAC,0.264
14,CTCTATTA,-0.105
15,CAAACTCC,0.0622
16,AGACCGTA,-0.242
17,AACTATCG,0.0118
18,GTCTACTA,0.0788
19,ATTAGTTG,0.256
20,AACAAATG,0.0558
21,CCCGAACG,-0.0859
22,ATTATTTA,0.173
